# NPC1 prom act: NPC1 promoter activation; Potency, µM (series often up to 9.22 µM), for the others: at the highest dose activation, actives largely listed as activators; Huh7 NPC1 promoter luciferase reporter, 24 h; 320,000 compounds, 2.4% hits; also: % of control where 0% means no effect; nearly all actives have a fitted effect of over 60% in size
#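 Luminescence read-out of NPC1 promoter-driven luciferase in stably transfected Huh7 cells; compounds delivered in DMSO and left 24 h at 37C, 5% CO2, qHTS titration format.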
# ELG1 repair inh: blocks ELG1-dependent DNA repair in HEK293T cells. Potency, µM (top dose mostly 46.1 µM), for the others: at the top dose activity change, negative = inhibition, usual class: inhibitors. HEK293T ELG1-luciferase reporter, luminescence, 16 h; DNA damage induced by 5-fluorouridine. 330,000 compounds, 2.3% hits; also: % is scaled to controls: 0 for no effect and ±100 for the full control effect; nearly all actives have a fitted effect of over 55% in size
#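 Reporter activity after DNA damage by 5-fluorouridine is monitored. Compound-treated cells incubate 16 hr at 37 °C, then ONE-Glo is added for 30 min before luminescence reading.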
# SMN2 splice enh: SMN2 splice variant enhancement; 210,000 compounds, 2.8% hits; HEK293 SMN2-luciferase splicing reporter, luminescence, 30-36 h; Potency, µM (titrated, usually from 46.1 µM), for inactives: top-dose activity change, positive = activation, actives largely listed as activators; AID 1458; also: % of control where 0% means no effect; nearly all actives have a fitted effect of over 55% in size
#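 HEK293 cells carry an SMN2 […]–luciferase reporter in which exon 7 inclusion puts luciferase in frame. Cells were plated 10-12 h before compound addition, then incubated 30-36 h at 37C. ONE-Glo luminescence was read; sodium butyrate at 4.5 mM final served as control.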
# ELG1 genotox: genotoxicity induction in ELG1-luciferase HEK293T cells | AID 504466 | 330,000 compounds, 1.3% hits | HEK293T ELG1-luciferase reporter, luminescence, 16 h | Potency, µM (doses to about 46 µM), for inactives: at the highest dose activity change, positive = activation, hits mostly activators; also: % of control where 0% means no effect; nearly all actives have a fitted effect of over 60% in size
#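 Step 1: seed 2,000 HEK293T ELG1-luciferase cells per well. Step 2: add compound or DMSO, incubate 16 hr at 37 °C. Step 3: ONE-Glo, 30 min at room temperature, read luminescence.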
# Rab9 promoter act: Rab9 promoter activation | Huh7 Rab9 promoter-luciferase reporter, luminescence, 24 h | Potency, µM (top dose mostly 9.22 µM), for inactives: top-dose activation, negative = inhibition, actives largely listed as activators | 320,000 compounds, 2.8% hits; also: % of control where 0% means no effect; nearly all actives have a fitted effect of over 60% in size
#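 Quantitative HTS format; Huh7 Rab9-luciferase reporter cells (1500/well) receive compound 2 h post-plating, incubate 24 h at 37 °C, then get luciferase reagent for 10 min before luminescence reading.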
# FLuc counter: inhibits or activates purified firefly luciferase, miR-21 counter-screen. P08659. purified FLuc, Km substrates, luminescence inhibition. Potency, µM (highest dose often 57.5 µM), without a hit: at the highest dose activity change, negative = inhibition, most hits filed as inhibitors. 360,000 compounds, 6.9% hits. AID 588342;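 also: plate controls were vehicle for no effect and reference inhibitor for full effect; nearly all actives have a fitted effect of over 55% in size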
# Target sequence (P08659 whole entry, looked up): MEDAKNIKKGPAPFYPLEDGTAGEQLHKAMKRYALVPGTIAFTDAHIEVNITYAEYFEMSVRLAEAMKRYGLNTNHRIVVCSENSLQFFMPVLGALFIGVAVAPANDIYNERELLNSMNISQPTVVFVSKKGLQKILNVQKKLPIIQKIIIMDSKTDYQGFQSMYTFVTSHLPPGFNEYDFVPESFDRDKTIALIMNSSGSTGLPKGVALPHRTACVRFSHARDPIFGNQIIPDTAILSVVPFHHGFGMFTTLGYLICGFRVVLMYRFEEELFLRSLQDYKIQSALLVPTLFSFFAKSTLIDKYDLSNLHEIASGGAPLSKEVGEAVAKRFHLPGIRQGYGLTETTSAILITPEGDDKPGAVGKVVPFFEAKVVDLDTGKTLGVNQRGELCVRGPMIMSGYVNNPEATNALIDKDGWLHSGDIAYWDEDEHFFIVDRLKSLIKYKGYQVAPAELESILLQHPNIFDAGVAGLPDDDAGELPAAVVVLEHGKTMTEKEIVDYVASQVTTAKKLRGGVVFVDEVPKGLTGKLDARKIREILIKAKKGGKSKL
#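 Purified P. pyralis luciferase, 10 nM final, with Km-level 10 uM D-luciferin and 10 uM ATP in 50 mM Tris acetate pH 7.5, 10 mM Mg acetate, 0.01% Tween-20, 0.05% BSA; 6-point qHTS titration about 60 µM downward; luminescence read.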
# Starred values were filed as active, the others as inactive; ? = inconclusive; · = no result given; [ ] = dose if it differs, or a comment. This is a sample that favours compounds with a hit; in the whole collection about 9.2% have one here. Calls follow the shape of the dose curve; as a rule, active = well fitted curve in the direction sought with a large enough effect; inconclusive = small, poorly fitted or top-dose-only effect, or another doubt; inactive = no such curve, though single readings can be large; an effect the other way counts as inactive or inconclusive. Potency is read from the fitted curve at half-maximal effect.
SMILES,NPC1 prom act,ELG1 repair inh,SMN2 splice enh,ELG1 genotox,Rab9 promoter act,FLuc counter
COc1cccc(NC(=O)CN(C)C(C)C(=O)NC(C)c2ccc(Cl)cc2Cl)c1 (centres undefined),0%,0%,·,1%,-1%,5%
Nc1nc2ccc(O)cc2s1,-1%,-7%,1%,1%,3%,-1%
Cc1ccc(C(=O)COC(=O)C2CCC2)cc1,0%,0%,·,2%,-3%,0.38µM*
COc1ccccc1OCCC(=O)Nc1ccc2c(c1)OCO2,·,-11%,·,1%,·,·
COC(=O)c1scc(S(=O)(=O)C(C)C)c1N/N=C(\C#N)C(=O)c1ccc(Cl)cc1,-3%,13µM*,·,-18%,-2%,-2%
CN(C)c1ccc(-c2noc(C3CCN(S(=O)(=O)c4cccc(Cl)c4)CC3)n2)cc1,-1%,?,·,-1%,-2%,13%
O=C(c1ccco1)N1CCN(C(=O)c2ccc(COc3ccc4c(c3)CCC4)o2)CC1,19%,?,14%,-7%,?,?
O=C(N/N=C/c1cn(-c2ccccc2)nc1-c1ccc(F)cc1)c1ccc2c(c1)OCO2,4%,?,8%,-3%,0%,4.3µM*
Cc1ccc(-c2nnc(N(C)C(=O)c3cccnc3)s2)cc1,3.2µM*,?,27%,17%,3.5µM*,8.5µM*
CCCNC(=O)C(Cc1ccccc1)NS(=O)(=O)c1ccc2c(c1)c(=O)n(C)c(=O)n2C (centres undefined),1%,5%,9%,-3%,1%,-3%
O=C(C#Cc1ccccc1)Nc1ccccc1F,?,?,·,17%,?,1.9µM*
CCc1nc(SC)ncc1C(=O)N1CCN(c2cc(Cl)ccc2C)CC1,·,·,·,·,·,6%
COc1ccc2nc(N3CCOCC3)cc(C)c2c1,?,?,11µM*,8.2µM*,2.8µM*,5.4µM*
COc1ccccc1Oc1ccc(N/C=C/C(=O)c2ccco2)cc1,3.2µM*,?,11µM*,?,1.4µM*,5.4µM*
CCc1ccccc1N1CC(c2nc3ccccc3n2CCCCOc2ccccc2OC)CC1=O (centres undefined),·,·,-73%,·,·,-17%
c1ccc(-c2ccc(C3=Nn4c(nnc4-c4cc(-c5ccccc5)n[nH]4)SC3)cc2)cc1,14%,-25%,-10%,-8%,-10%,4.8µM*
O=C(N/N=C/c1cc([N+](=O)[O-])ccc1O)c1cccc(N2CCCC2=O)c1,-10%,12µM*,·,8%,6%,-13%
Cc1ccc(C)c(N2CCN(C(=O)C(CC(C)C)NS(=O)(=O)c3ccc4nc(C)sc4c3)CC2)c1 (centres undefined),·,·,7%,·,·,-2%
COc1ccc2sc(-c3ccc(N(C)C)cc3)c(-c3cnc(OC)nc3)c2c1,10%,28%,·,5%,-7%,?
Cn1c2ccccc2c(=O)c2cc(C#Cc3ccsc3)ccc21,?,?,·,10%,2.8µM*,2.4µM*
O=S(=O)(c1ccc2ccccc2c1)N1CCC(c2nc(-c3ccncc3)no2)CC1,-17%,13µM*,-78%,0%,-21%,0%
CCN(CC)c1ccc(-n2c(C)c(C(C)=O)c(C(C)=O)c2C)cc1,-1%,10µM*,-34%,-33%,-2%,-1%
O=S(=O)(c1cccc(C(F)(F)F)c1)N1CCCC1c1cccnc1 (centres undefined),3%,1%,·,-1%,-4%,-2%
CCN(CC)CCCNC(=O)c1cc(-c2ccc(Cl)cc2)on1,15%,-8%,-10%,2%,6%,2%
O=C(c1sccc1Cl)N1CCN(Cc2ccc3c(c2)OCO3)CC1,1%,21µM*,·,-9%,5%,-4%
SMILES,NPC1 prom act,ELG1 repair inh,SMN2 splice enh,ELG1 genotox,Rab9 promoter act,FLuc counter
Cc1cccc(-n2cc(CN3CCCN(C=O)CC3)c(-c3cccc(F)c3)n2)c1,-5%,-14%,·,1%,0%,13µM*
Cc1cccc(OCCSc2nc(-c3cccs3)nc3cc(=O)[nH]n23)c1,·,·,·,·,·,15µM*
O=C(COC(=O)c1cccc(F)c1)Nc1cccnc1Cl,-1%,-1%,0%,4%,-6%,2%
NS(=O)(=O)c1ccc2nc(NC(=O)CS(=O)(=O)c3ccccc3)sc2c1,-3%,9%,·,-1%[9.26 µM],9%,-13%
O=c1c2ccccc2oc2ccc(NCCCn3ccnc3)cc12,1.4µM*,?,·,?,1.1µM*,1.7µM*
CS(=O)(=O)N1CCc2cc(C(=O)NCCc3ccccc3)ccc21,·,·,13µM*,·,·,?
CCOC(=O)c1ccccc1NC(=O)CN(c1cc(C(F)(F)F)ccc1Cl)S(C)(=O)=O,·,·,-18%,·,·,4%
O=C(NCCc1ccc(Cl)cc1)c1ccc2c(c1)N(Cc1ccccc1)CCS2,·,·,?,·,·,-18%
O=C(/C=C/c1ccc(OC(F)F)cc1)Nc1cccc(S(=O)(=O)NC2=NCCCCC2)c1,2%,?,·,-14%,10%,1.3µM*
CCn1c(C)nc2cc(C(=O)NNC(=S)Nc3ccccc3)ccc21,0.45µM*,?,9%,10µM*,0.79µM*,12µM*
O=C(NNC(=O)C12CC3CC(CC(C3)C1)C2)c1ccccc1O,-11%,3%,·,1%,-28%,15µM*

# Bioassay records: PubChem, National Center for Advancing Translational Sciences (NCATS)
